Hit rate of the full screen: of about 69,000 compounds, about 8,600 (12%) showed an effect of 50% or more. Only a selection was taken, and strong results are over-represented in it overall.

The assay deals with Plasmodium berghei. The assay can be described thus: Screen against P. berghei liver stage (PbLuc), transformed with Luciferase, at 10uM. The assay is classed as functional, HepG2. The conditions noted are these: tested at 10 uM.
For the compound `CN(C)c1cc(C(=O)N2CCCCC2)ccn1`, the INHIBITION is listed as 2.7%.
To `O=C(CC1CCCC1)Nc1ccc(-n2cc(Cl)cn2)nc1` belongs -18.8%; to `COc1cccc(CNCc2cccnc2)c1`, 13.7%; to `CC(=O)c1c(C)nn(CC(=O)N2Cc3cnc(C(C)(C)C)nc3C2)c1C`, -10.4%.
To `CN1CCCCC1C(=O)N1CCN(c2ccccc2C#N)CC1` (stereo unspecified) belongs 39.6%.
To `O=c1ccc2c(n1Cc1ccncc1)CCN(Cc1ccoc1)CC2` belongs -37.9%; to `Cc1nn(C)c(C)c1C(=O)NN1CCOCC1`, 62.3%.
Take `Cn1ccnc1CN1CCc2ncnc(N3CCCC3)c2CC1`: the INHIBITION is listed as -78.5%.
To `COc1cccc2c1OCC(C(=O)NCCc1nc3c(s1)CCC3)C2` (stereo unspecified) belongs 40.6%.
To `O=C(c1cc[nH]n1)N1CCCC(c2cccc(-n3ccnc3)n2)C1` (stereo unspecified) belongs 14.4%; to `COc1ccccc1OCCN1CCCCC1Cn1cncn1` (stereo unspecified), 79.5%; to `CCC(NC(=O)C1CCN(C(C)C)CC1)c1cn2cccnc2n1` (stereo unspecified), 57.5%.
To `CCCNc1nnc(S(=O)(=O)CCOCC)s1` belongs 5.05%.
For the compound `Cc1cc(C)n(CC2CN(CC(=O)Nc3cccnc3)CCO2)n1` (stereo unspecified), the INHIBITION came to -14.3%.
To `Cc1nn(CC(C)C)c(C)c1CC(=O)N1CCCC(NS(C)(=O)=O)C1` (stereo unspecified) belongs 17.1%; to `COCCC(=O)NCc1ccc(-c2ccccc2C(=O)O)cn1`, 5.23%.
To `Cn1cc(CN2CC[C@H]3O[C@H](C(=O)NC4CC4)CC[C@H]32)c2ccccc21` belongs 66.8%; to `Cc1ccc2c(c1)CN(C(=O)c1ccccc1F)C(CN(C)C)CO2` (stereo unspecified), 23.9%; to `CC(C)CS(=O)(=O)N1C[C@@H]2C[C@H](C(=O)Nc3cccnc3)[C@H](C1)O2`, -10.3%.
To `CC(=O)NCC(=O)N1CCC2(CC1)NC(=O)CC2c1cccnc1` (stereo unspecified) belongs 34.6%; to `CCn1ncc2c1C(COC)N(C(=O)c1cscn1)CC2` (stereo unspecified), 38.5%.
Consider `O=C(c1ccccn1)N1Cc2ccccc2OC2(CCOCC2)C1`, for which the INHIBITION is on record as 48.4%.
As to `CS(=O)(=O)N1CCc2sc(C(=O)NCCc3ccccn3)cc21`, the INHIBITION is reported as -47.8%.
To `COc1ccc(CC(=O)Nc2cccnc2N2CCCC2)cc1OC` belongs 4.71%; to `CCOc1ncccc1NC(=O)NC1CCCN(c2ncccn2)C1` (stereo unspecified), 30.8%; to `Cc1nc(CC(=O)N2CCn3c(nnc3C(C)C)C2)cs1`, 18.15%.
To `CC1CCN(CCCNC(=O)Nc2cc3c(cc2Br)OCCO3)CC1` belongs 63.3%; to `CN(C)c1nc(CNC(=O)Nc2cccc([S+](C)[O-])c2)cs1` (stereo unspecified), 12.4%.
With `COCc1cn(C2CCN(C(=O)Cc3ccsc3)CC2)nn1`, the INHIBITION was 34.8%.
Turning to `O=C(COc1cccc2c1CCC2=O)NCCc1cccs1`, the INHIBITION stood at 63.7%.
To `O=C(NCC1CC1)c1c2c(N3CCCC3)ncnc2n2ccccc12` belongs 33.4%; to `CS(=O)(=O)N1CCCC1c1ccnc2nccn12` (stereo unspecified), 10.3545%.
For the compound `Cc1cnn(CCNCc2csc(-c3ccc(C(N)=O)cc3)n2)c1`, the INHIBITION was 43.6%.
To `O=C(NCCCN1CCOCC1)c1ccn(COc2ccccc2)n1` belongs -8.07%.
To `O=C(OCC1CCCN(C(=O)c2ccccc2)C1)c1cscn1` (stereo unspecified) belongs 10.6%; to `Cc1oc(-c2cccc(F)c2F)nc1CN(CCO)C(C)C`, 13.6%.
In the case of `O=C1NCCN1CCNc1cc(-c2ccccc2)nc2ccnn12`, the INHIBITION is reported as -39.2%.
Consider `CN(Cc1ccc(F)cc1)C(=O)CN1CCOC(Cn2cccn2)C1` (stereo unspecified), for which the INHIBITION was -4.16%.
For `CC(C)(C)c1cc(NC(=O)CN2CCCC2Cn2cncn2)on1` (stereo unspecified), the INHIBITION stood at 9.41%.
Turning to `c1cc2c(c(-c3cc(N4CCOCC4)ncn3)c1)CCNC2`, the INHIBITION worked out at 58.6%.
Consider `COCCOCCNC(=O)c1ccc(N2CCC(C)=N2)cc1`, for which the INHIBITION is reported as 50.1%.
On to `CC(C)c1nnc2n1CCN(C(=O)c1ccnc(N(C)C)c1)C2`, for which the INHIBITION stood at 42%.
In the case of `CCS(=O)(=O)CCCN1CCSCC1c1ccc(Cl)cc1` (stereo unspecified), the INHIBITION amounted to 56.5%.
To `O=C1CN(C(=O)CC2c3ccccc3CCc3ccccc32)CCN1` belongs 42.1%.
To `Cc1ncsc1CN1C[C@@H]2CCCO[C@@H]2[C@H](N(C)C(C)C)C1` belongs 50.7%; to `Cc1cccc2c1NC(c1cnc(C3CCC3)s1)NC2=O` (stereo unspecified), 39.3%.
To `Cc1c(Cl)c(C(F)(F)F)nn1C(C)C(=O)NC1CCN(C)CC1` (stereo unspecified) belongs 26.8%.
Turning to `CN(CCO)CC1COCCN1C(=O)C1(c2cccs2)CCCC1` (stereo unspecified), the INHIBITION came to 14.9%.
To `CCc1nnc(CN2CCOC(Cn3cc(C)cn3)C2)o1` (stereo unspecified) belongs 15.5%.
To `CCOCn1cc(NC(=O)C2CCN(S(C)(=O)=O)CC2)cn1` belongs 38.2%; to `C[C@@H](O)CNC(=O)CCc1nc2cccnc2[nH]1`, -2.13%; to `O=C(O)C(c1ccc(Cl)c(F)c1)N1CCN(Cc2ccccn2)CC1` (stereo unspecified), 52.1%.
As to `CS(=O)(=O)CCCSc1cccc(C#N)c1`, the INHIBITION turned out to be -9.08%.
To `COc1ccc(Cl)cc1C(=O)NCCNc1cnccn1` belongs -21.8%.
On to `CCOC(=O)CNC(=O)c1cccnc1Sc1cc(OC)ccc1OC`, for which the INHIBITION is recorded as 3.58%.
To `Cc1nc2oc(C(=O)N3CCCC3)c(N)c2c2c1CCCC2` belongs 16%.
Turning to `CN(C)S(=O)(=O)N1CCC(C)(c2ncc(C(N)=O)s2)CC1`, the INHIBITION came to -7.66%.
To `CC(C)n1nc(CN2CCCC2=O)c2c1CN(C(=O)c1ccc[nH]1)C2` belongs 7.67%.
In the case of `N#CCCn1cnc2c(Br)cc(Br)cc2c1=O`, the INHIBITION is listed as 44.2%.
In the case of `CCOc1cc(/C=C/c2ncc(C(=O)O)s2)ccc1O`, the INHIBITION was -6.62%.
To `O=C(NC1=NCCCN1c1ccc(Cl)cc1)c1cccc(Cl)c1` belongs 15.1%; to `CC(NCCN1CCC(N(C)C)CC1)c1ccc(Cl)s1` (stereo unspecified), 27.7%.
To `CCc1n[nH]c(C2CN(C(=O)c3cc4c(s3)CCC4)CCO2)n1` (stereo unspecified) belongs -7.31%; to `CCc1ccc(CC(=O)N2CCN(c3nccn3C)CC2)cc1`, 27%.
To `CN(Cc1ccccc1)C(=O)Cn1nc(N2CCSCC2)ccc1=O` belongs -22.9%; to `CC(C)c1nccn1-c1cncc(C2CCCN(C3CCCC3)C2)n1` (stereo unspecified), 41.2%.
Consider `O=C1NCCCCC1Sc1ccccc1F` (stereo unspecified), for which the INHIBITION is reported as 13.6%.
Take `COc1ccc(OC)c(C(C)NS(=O)(=O)c2cnn(C)c2)c1` (stereo unspecified): the INHIBITION is 11.2%.
For `CCNc1cc2c(nn1)CCN(C(=O)CC1CCCC1)C2`, the INHIBITION came to 17.4%.
To `NC(=O)c1ccc2c(c1)nc1n2CCN(Cc2cccnc2)C1` belongs 54%; to `Cn1cc(C2CCCN2C(=O)c2ccc(Br)o2)cn1` (stereo unspecified), 12.2%.
To `CN(Cc1csc(-c2ccccc2)n1)C(=O)CCn1ccccc1=O` belongs 66.9%.
To `CC(C)c1cc(C(=O)N2CCC3(CCc4ccccc4C(=O)N3)C2)no1` (stereo unspecified) belongs 2.415%.
Take `O=C(COc1cccc2c1CCC2=O)NCC(F)(F)F`: the INHIBITION was 20%.
To `Cn1c(N2CCOCC2)nc2cc(C(=O)N[C@@H]3CC[C@@H](N)C3)ccc21` belongs 33.4%; to `COc1ccc(C)cc1C(C(=O)O)N1CCN(Cc2ccccn2)CC1` (stereo unspecified), 26.7%.
As to `CN(CC(=O)N1CC(C)(C)[C@@](C)(O)C1)Cc1ccncc1`, the INHIBITION was found to be 59.1%.
To `CC(=O)N1CCCC2(C1)CN(c1nncs1)CCO2` (stereo unspecified) belongs 34%; to `Cc1cnn(CC2CCCN2C(=O)c2cccnc2-n2cncn2)c1` (stereo unspecified), 31.9%.
To `CC(=O)N1CCCN(C(=O)NCC2(c3cccs3)CCCC2)CC1` belongs 23.9%; to `Cc1cccc2c1NC1(CCOCC1)NC2=O`, 48%.
To `CCOCC1CN(c2ccc(C)nn2)Cc2cnn(CC)c21` (stereo unspecified) belongs 48.4%; to `CN1CCn2c(-c3cnn(C)c3)cnc2C12CCN(CC1CC1)CC2`, 0.804%; to `O=C1C(NS(=O)(=O)c2ccc(F)cc2)CCN1Cc1ccccc1` (stereo unspecified), 23.5%.
With `COc1ccc(NC(=O)C2CC2)cc1OCc1cccnc1`, the INHIBITION is recorded as 34.1%.
To `O=C(C1CC1)N1CCN(Cc2coc(-c3ccc(Cl)cc3)n2)CC1` belongs 76.1%; to `CC(Oc1cccc(Cl)c1)C(=O)Nc1cnn(CC(=O)NC2CC2)c1` (stereo unspecified), 10.7%; to `Cc1cc(N(C)CCCn2cccn2)nc(N)n1`, 75.2%.
To `Cc1nc(C)n(CC2CCCN(CC(=O)Nc3cc(C)on3)C2)n1` (stereo unspecified) belongs -18.945%; to `CCn1cc(S(=O)(=O)N2CCN(S(=O)(=O)c3ccc(Br)s3)CC2)c(C)n1`, 24.2%; to `Cc1cc(N2Cc3cnn(CCO)c3C2)nc(-c2ccccc2)n1`, -81.1%.
To `CC(Cn1cccn1)n1cnc2ccc(F)cc2c1=O` (stereo unspecified) belongs 35%; to `Cc1ccc(N2CCCN(C(=O)CCC3CCCO3)CC2)nn1` (stereo unspecified), -14.6%.
With `CCc1ccc(O)c(C(=O)NC2CCN(S(=O)(=O)CC)CC2)c1`, the INHIBITION is on record as 44.2%.
To `COc1ccc2c(c1)NC(C1CCN(C(=O)C(C)C)CC1)NS2(=O)=O` (stereo unspecified) belongs -12.3%.
To `CC(C)(C)c1nc(CN2CCC(c3ccnn3CCO)CC2)no1` belongs -17%; to `Cc1ccc([C@@]2(O)CC[C@@H]3CN(S(=O)(=O)C(C)C)C[C@@H]32)cc1`, 3.91%.
In the case of `Clc1cccc(OCCCN2CCOC(Cn3cncn3)C2)c1` (stereo unspecified), the INHIBITION is listed as 14.1%.
To `NCC(=O)N1CCCC(c2ccnc(Nc3cnccn3)n2)C1` (stereo unspecified) belongs 18.9%; to `COc1cccc(-c2n[nH]c3c2CN(C(=O)c2cccc(=O)[nH]2)CC3)c1`, 53.8%.
To `CC(C)(C)c1nccc(N2CCC(OCCN3CCCCC3)C2)n1` (stereo unspecified) belongs 66.5%.
To `CCOc1ccc2[nH]c(=O)c(CN3CCCC(CO)(CO)C3)cc2c1` belongs -46.4%; to `CSC1(CNC(=O)NCc2sccc2C)CCOCC1`, 30.4%; to `Cc1cnc(CN2CCCC2c2noc(C3CC3)n2)cn1` (stereo unspecified), -4.94%.
For the compound `Cc1nc([C@@H]2C[C@H]3CN(Cc4scnc4C)C[C@H]3O2)no1`, the INHIBITION turned out to be -35.2%.
With `CCCS(=O)(=O)N1C[C@@H](Oc2ncccc2F)[C@H]2OCCC[C@H]21`, the INHIBITION is 30.3%.
To `CCOCc1cccc(NC(=O)C2COCCO2)c1` (stereo unspecified) belongs 59.3%.
To `Cc1cc(CN2CCC(C3Nc4ccccc4S(=O)(=O)N3)CC2)oc1C` (stereo unspecified) belongs 32.8%.
`COc1ccccc1-c1cccc(C2CCCN(C3CCOCC3)C2)n1` (stereo unspecified): the INHIBITION was found to be 36.95%.
To `Cc1cc(NC(=O)COC(=O)c2ccc(F)cc2Br)n(C)n1` belongs 34.1%.
To `CCCc1ccc(S(=O)(=O)NC2(CC(N)=O)CCC2)cc1` belongs 51.3%.

The values above are taken from ChEMBL document CHEMBL4513216, “Probing the Open Global Health Chemical Diversity Library for Multistage-Active Starting Points for Next-Generation Antimalarials” (ACS Infect Dis, 2020).
